Results reported in PubChem BioAssay (NCI).
The panel holds about 83,000 compounds, 20% with a hit somewhere; the sample as a whole holds those more often.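 Plates (96-well) were seeded with cells, treated with compound at one concentration, and incubated for 48 hours before percent growth was determined.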 A number with no mark means an inactive call. Active and inactive are the calls of the source. How the source made its calls: active means growth percent below 10; inactive means the rest.

Columns and labels:
Test in all cases: NCI-60 one-dose screen, 48 h (100 = growth as untreated, 0 = no growth, -100 = all killed)
Details in all cases: 10 µM unless noted
EKVX NSCLC = test system: EKVX NSCLC
SN12C renal = test system: SN12C renal
TK-10 renal = test system: TK-10 renal
ACHN renal = test system: ACHN renal
CAKI-1 renal = test system: CAKI-1 renal
A498 renal = test system: A498 renal
CCRF-CEM leukemia = test system: CCRF-CEM leukemia
MOLT-4 leukemia = test system: MOLT-4 leukemia
UO-31 renal = test system: UO-31 renal

Row | Compound | growth (EKVX NSCLC) [%] | growth (SN12C renal) | growth (TK-10 renal) [%] | growth (ACHN renal) | growth (CAKI-1 renal) | growth (A498 renal) | growth (CCRF-CEM leukemia) | growth (MOLT-4 leukemia) | growth (UO-31 renal)
1 | N#Cc1c(-c2ccc(C(F)(F)F)cc2)cc(N2CC(O)C2)n2c1nc1ccccc12 | 63.6 | 72.3% | 64 | 43.4% | 72.1% | -4.38% (active) | 102% | 103% | –
2 | C[C@@H]1C(=O)N(C[C@H](Cc2ccccc2)NC(=O)OCc2ccccc2)[C@]1(Cc1ccccc1)C(=O)OC(C)(C)C | 60.3 | – | 67.2 | 75.2% | 51.4% | 54% | 72.2% | 34% | 46.5%
3 | CC(c1ccc(-n2cccn2)cc1)c1cnc(N2CCc3ccc(C(N)=O)cc3C2)s1 (stereo not drawn) | 54.3 | 86.9% | 68.6 | – | – | 81% | 33.4% | 8.64% (active) | –
4 | COc1cc2c(cc1OC)-c1ccc3cc4c(cc3c1N(CCN1CCCC1)C2)OCO4 | 36.3 | -29.9% (active) | 34.2 | – | – | -2.77% (active) | -5.95% (active) | 2.96% (active) | 32.7%
5 | COc1ccc(-c2nc3sc4c(c3c(=O)[nH]2)CCCC4)c2ccccc12 | – | 36.2% | 38.3 | -32.5% (active) | 9.7% (active) | -24.4% (active) | 12.5% | 14.2% | 24.8%
6 | COc1ccc(-c2cc(-c3cc(OC)ccc3OC)[nH]c(=O)c2C#N)cc1 | 96.5 | 72% | – | 85.3% | 63% | -1.35% (active) | 76.9% | 44.3% | 64.4%
7 | CCc1c(C(=O)N[C@@H]2c3cc(Cl)ccc3CC[C@@H]2O)[nH]c(C)c1C(C)=O | 76 | 94.7% | 87.4 | 77.6% | – | 67.6% | 85.2% | 68.8% | 76.8%
8 | C=CCN1C(=O)[C@]2(SC1=S)[C@H](c1cccc(Cl)c1)CN(C)[C@]21C(=O)NC2C=CC(Cl)=C[C@H]21 (stereo partly drawn) | 38.4 | -53.6% (active) | 70.9 | – | – | 76.8% | 4.67% (active) | -17.7% (active) | -41.2% (active)
9 | CN(C)c1ccc2cc(-c3ccc(Cl)c(Cl)c3)c(N)nc2c1 | 26.3 | 40.9% | 27.9 | 52.3% | – | 40.9% | 58% | 31% | 33.2%
